These results are taken from PubChem BioAssay (NCI).

Some test systems named below: EKVX NSCLC; SN12C renal; UO-31 renal; TK-10 renal; CAKI-1 renal; A498 renal; CCRF-CEM leukemia; MOLT-4 leukemia; SR leukemia; RPMI-8226 leukemia; OVCAR-8 ovarian; OVCAR-5 ovarian; OVCAR-4 ovarian; IGROV1 ovarian; OVCAR-3 ovarian; HS 578T breast; T-47D breast; ACHN renal; SK-OV-3 ovarian; NCI/ADR-RES ovarian.
Assay in all cases: NCI-60 one-dose screen, 48 h (100 = growth as untreated, 0 = no growth, -100 = all killed)
What all share (conditions): 10 µM unless noted

About 83,000 compounds went through this panel and 20% of them were active in at least one assay; those are over-represented in the sample as a whole.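 Results are percent growth after 48 hours of single-concentration exposure. 100 means growth as in untreated cells, lower positive values show inhibition; negative values down to -100 show cell death.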 A number with no mark means an inactive call. Active and inactive are the calls of the source. How the source made its calls: active means growth percent below 10; inactive means the rest.

Regarding `Cn1cc(-c2cc(N)n3nc(-c4cn(C)c5ccc(Cl)cc45)cc3n2)c2cc(Cl)ccc21`, the growth with EKVX NSCLC is 94.9%; with SN12C renal, 85%; in the experiment on UO-31 renal, 100%; in the experiment with TK-10 renal, 116%; in the experiment on CAKI-1 renal, 83.2%; with A498 renal it was 73.1%. The growth in the experiment with CCRF-CEM leukemia is 24.8%; with MOLT-4 leukemia, 51%; in the experiment on SR leukemia, 5.66% (active); in the experiment on RPMI-8226 leukemia it was 88.5%; in the experiment on OVCAR-8 ovarian it was 90.4%; in the experiment on OVCAR-5 ovarian, 107%. For the same compound, the growth in the experiment with OVCAR-4 ovarian was 75.1%; with IGROV1 ovarian, 88.9%; in the experiment on OVCAR-3 ovarian, 84.8%; with HS 578T breast, 107%; in the experiment on T-47D breast it was 90.7%.
Regarding `OC1CCN(CCCOc2c3ccccc3nc3c2oc2ccccc23)CC1`, the growth in the experiment with EKVX NSCLC was -13.7% (active); with SN12C renal, -1.2% (active); in the experiment on UO-31 renal, -34.4% (active); with ACHN renal, -39% (active); with CAKI-1 renal, -36.7% (active); with A498 renal, -78.8% (active). The growth is 6.02% (active) in the experiment with CCRF-CEM leukemia; 3.82% (active) with MOLT-4 leukemia; -3.77% (active) in the experiment with SR leukemia; -24% (active) in the experiment with RPMI-8226 leukemia; -44.9% (active) in the experiment with OVCAR-8 ovarian; -8.63% (active) in the experiment on OVCAR-5 ovarian. Moreover, the growth with OVCAR-4 ovarian was 4.9% (active); with SK-OV-3 ovarian, -10.8% (active); in the experiment on IGROV1 ovarian it was -37.2% (active); in the experiment with OVCAR-3 ovarian it was -18.7% (active); with HS 578T breast, 8.94% (active); in the experiment with NCI/ADR-RES ovarian, -17.9% (active). The growth with T-47D breast was 1.32% (active).
On to `O=C(N/N=C/c1ccc([N+](=O)[O-])o1)c1[nH]c2ccc(Br)cc2c1-c1ccccc1`, for which the growth was 39.2% with EKVX NSCLC; 21.9% with SN12C renal; 30.9% with UO-31 renal; 78.7% in the experiment with TK-10 renal; 20.3% in the experiment with CAKI-1 renal; 7.85% (active) in the experiment with CCRF-CEM leukemia. The growth in the experiment with MOLT-4 leukemia was 5.69% (active); in the experiment on SR leukemia, 6.28% (active); in the experiment with RPMI-8226 leukemia, 0.483% (active); in the experiment on OVCAR-8 ovarian it was -5.13% (active); in the experiment on OVCAR-5 ovarian it was 35.7%; with OVCAR-4 ovarian, 38.2%. Further, the growth in the experiment on SK-OV-3 ovarian was 30.4%; in the experiment with IGROV1 ovarian it was 15.6%; in the experiment with OVCAR-3 ovarian it was 21.9%; with HS 578T breast, 8.44% (active); in the experiment on T-47D breast, 53.9%.
In the case of `N#Cc1nc(-c2ccccc2)oc1N1CC[C@@H](CO)C1`, the growth with EKVX NSCLC was 98.5%; in the experiment on SN12C renal, 98.1%; in the experiment on UO-31 renal it was 86.3%; in the experiment on TK-10 renal, 123%; in the experiment with CCRF-CEM leukemia, 93.6%; in the experiment with MOLT-4 leukemia, 101%. The growth was 84.6% in the experiment with SR leukemia; 99.5% with RPMI-8226 leukemia; 100% with OVCAR-8 ovarian; 108% with OVCAR-5 ovarian; 101% in the experiment on OVCAR-4 ovarian; 116% with SK-OV-3 ovarian. For the same compound, the growth in the experiment with IGROV1 ovarian is 94.5%; in the experiment on OVCAR-3 ovarian, 109%; in the experiment on HS 578T breast, 111%; in the experiment on NCI/ADR-RES ovarian it was 102%; with T-47D breast, 98.1%.
Turning to `COc1ccc2[nH]cc(-c3cc(N)n4nc(-c5c[nH]c6ccc(OC)cc56)cc4n3)c2c1`, the growth in the experiment on EKVX NSCLC is 80.1%; in the experiment on SN12C renal, -64% (active); in the experiment with UO-31 renal, -22.8% (active); in the experiment on TK-10 renal, 16.5%; in the experiment with CAKI-1 renal it was -52.1% (active); in the experiment with A498 renal, 83.1%. Further, the growth is 0.363% (active) in the experiment on CCRF-CEM leukemia; -2.24% (active) in the experiment on MOLT-4 leukemia; -23.6% (active) in the experiment on SR leukemia; -22.7% (active) with RPMI-8226 leukemia; -62.6% (active) in the experiment on OVCAR-8 ovarian; 8.81% (active) with OVCAR-5 ovarian. Further, the growth with OVCAR-4 ovarian is -8.27% (active); in the experiment on SK-OV-3 ovarian, 144%; in the experiment on IGROV1 ovarian, 44.5%; with OVCAR-3 ovarian, 103%; with HS 578T breast, 121%; in the experiment on NCI/ADR-RES ovarian, 88.6%. In addition, the growth in the experiment with T-47D breast is -21.7% (active).
Turning to `COc1ccc(C(=O)c2cc(C(=O)/C=C/c3c(Cl)cccc3Cl)c3cc(C)ccn23)cc1`, the growth in the experiment on EKVX NSCLC is 92.1%; in the experiment with SN12C renal, 94.2%; in the experiment with UO-31 renal, 96.6%; in the experiment with TK-10 renal it was 119%; with A498 renal, 86.4%; in the experiment on CCRF-CEM leukemia it was 99.8%. The growth in the experiment with MOLT-4 leukemia is 96.4%; in the experiment with SR leukemia, 97%; with RPMI-8226 leukemia, 92.6%; in the experiment with OVCAR-8 ovarian it was 100%; with OVCAR-5 ovarian, 102%; in the experiment with OVCAR-4 ovarian, 106%. Also, the growth in the experiment on IGROV1 ovarian was 95.9%; with OVCAR-3 ovarian, 103%; with HS 578T breast it was 95.7%; in the experiment on T-47D breast, 91.7%.
For `COc1ccc(-n2c(SCC(=O)Nc3ccc(-c4nc5ccccc5[nH]4)cc3)nc3ccccc3c2=O)cc1`, the growth with EKVX NSCLC is 53.1%; in the experiment with SN12C renal it was 62.3%; with UO-31 renal, 73.5%; in the experiment on TK-10 renal it was 107%; in the experiment on CAKI-1 renal, 36.8%; in the experiment on CCRF-CEM leukemia it was 25.7%. In addition, the growth in the experiment with MOLT-4 leukemia was 25.7%; in the experiment with SR leukemia, -4.97% (active); with RPMI-8226 leukemia it was -21.2% (active); in the experiment with OVCAR-5 ovarian, 68.5%; in the experiment with OVCAR-4 ovarian, -33.7% (active); in the experiment with IGROV1 ovarian, 17.5%. Besides, the growth in the experiment on HS 578T breast is 28.7%; in the experiment with NCI/ADR-RES ovarian, 32.5%; with T-47D breast, -51.8% (active).
As for `N#Cc1ccc(/C=N/NC(=O)c2[nH]c3ccc(Br)cc3c2-c2ccccc2)s1`, the growth in the experiment on EKVX NSCLC is 25%; with SN12C renal it was 42.1%; in the experiment with UO-31 renal, 36%; in the experiment with TK-10 renal it was 102%; in the experiment on CAKI-1 renal, 18.3%; in the experiment with CCRF-CEM leukemia, 9.74% (active). Further, the growth in the experiment with MOLT-4 leukemia was 4.12% (active); in the experiment on SR leukemia, 7.7% (active); in the experiment on RPMI-8226 leukemia it was -7.36% (active); in the experiment on OVCAR-8 ovarian, 2.33% (active); in the experiment with OVCAR-5 ovarian, 54.5%; in the experiment on OVCAR-4 ovarian, 54.6%. For the same compound, the growth was 22.6% in the experiment on SK-OV-3 ovarian; 17.3% with IGROV1 ovarian; 33.3% in the experiment with OVCAR-3 ovarian; 23.3% in the experiment with HS 578T breast; 9.75% (active) in the experiment on NCI/ADR-RES ovarian; 58.8% with T-47D breast.
As to `CCN1C(=S)N(CC)C2C1N=C(SC)N2/N=C/C=C/c1ccccc1[N+](=O)[O-]` (configuration not stated), the growth with EKVX NSCLC was 93.6%; with SN12C renal, 91.8%; in the experiment with UO-31 renal, 94.8%; in the experiment on TK-10 renal, 125%; with CAKI-1 renal, 76.5%; with A498 renal, 111%. For the same compound, the growth with CCRF-CEM leukemia was 93.1%; in the experiment with MOLT-4 leukemia, 82.1%; in the experiment on SR leukemia, 75%; with RPMI-8226 leukemia, 83.4%; with OVCAR-8 ovarian, 84.7%; in the experiment on OVCAR-5 ovarian, 98.2%. Besides, the growth in the experiment on OVCAR-4 ovarian is 83.6%; with SK-OV-3 ovarian it was 109%; in the experiment with IGROV1 ovarian, 106%; in the experiment with OVCAR-3 ovarian, 121%; in the experiment on HS 578T breast, 88.1%; with NCI/ADR-RES ovarian, 94.3%. Further, the growth in the experiment with T-47D breast is 88.4%.
